Potency and activity change, negative = inhibition data for 31 compounds are collected here from PubChem BioAssay AID1645882 (National Center for Advancing Translational Sciences (NCATS), 2021).

The structures appear in SMILES notation. “And” between values parts separate entries of the source, which are not always exact repeats. Equal entries are not always repeated. Among all 16,000 compounds or so, about 120 (0.75%) were called active. Where a call stands in place of a potency, no number is given. About 4% were inconclusive and are not listed. Calls follow the shape of the dose curve; as a rule, active = well fitted inhibition curve with a large enough effect; inconclusive = small, poorly fitted or top-dose-only effect; inactive = no such curve, though single readings can be large or run the other way. Only a selection was taken, and actives are over-represented in it overall.
Potency is read from the fitted curve at half-maximal effect.

Sequence of Rap guanine nucleotide exchange factor 3 (Homo sapiens) (O95398 whole entry, looked up): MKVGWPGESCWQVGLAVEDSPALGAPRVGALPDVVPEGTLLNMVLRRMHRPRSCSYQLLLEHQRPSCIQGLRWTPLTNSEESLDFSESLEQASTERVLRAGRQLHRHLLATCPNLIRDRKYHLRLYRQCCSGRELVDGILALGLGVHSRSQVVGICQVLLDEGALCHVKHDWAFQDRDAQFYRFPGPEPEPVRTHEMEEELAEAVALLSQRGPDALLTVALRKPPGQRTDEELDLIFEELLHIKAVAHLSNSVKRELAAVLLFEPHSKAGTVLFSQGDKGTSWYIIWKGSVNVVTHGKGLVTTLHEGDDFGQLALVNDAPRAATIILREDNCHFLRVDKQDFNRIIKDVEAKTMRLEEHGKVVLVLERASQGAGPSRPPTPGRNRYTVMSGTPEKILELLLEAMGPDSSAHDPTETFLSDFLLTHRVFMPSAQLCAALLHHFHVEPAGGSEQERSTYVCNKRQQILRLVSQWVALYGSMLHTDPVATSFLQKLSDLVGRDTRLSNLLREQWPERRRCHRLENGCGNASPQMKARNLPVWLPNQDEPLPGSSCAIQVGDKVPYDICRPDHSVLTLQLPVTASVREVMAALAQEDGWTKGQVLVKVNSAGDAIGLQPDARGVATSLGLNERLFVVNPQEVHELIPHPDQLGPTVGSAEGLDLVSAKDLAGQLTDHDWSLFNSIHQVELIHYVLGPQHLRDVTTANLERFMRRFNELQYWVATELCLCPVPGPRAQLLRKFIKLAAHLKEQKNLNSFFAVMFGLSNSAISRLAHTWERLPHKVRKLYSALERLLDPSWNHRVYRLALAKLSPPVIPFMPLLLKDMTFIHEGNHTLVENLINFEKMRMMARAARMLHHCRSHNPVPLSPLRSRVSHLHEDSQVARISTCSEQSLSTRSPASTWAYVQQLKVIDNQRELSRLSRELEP

The experiment addresses Rap guanine nucleotide exchange factor 3 (Homo sapiens) (UniProt O95398). Nature of the experiment: Validation qHTS for antagonist of cAMP-regulated guanine nucleotide exchange factor 3 (EPAC1). Also: nearly all actives have a fitted effect of over 75% in size. The settings on record: EPAC1 Rap1B-BODIPY-GDP exchange, fluorescence; series mostly up to 150 µM. In short, it runs like this:
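EPAC1 (100 nM) mixed with 250 nM RAP1B-BODIPY-GDP and 50 uM GDP; compounds in concentration series, 5 min at room temperature. Fluorescence (ex 480/em 540 nm) read every 5 min for 30 min; normalized to ATA control and DMSO.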
For `COc1ccc2c(c1OC)C(=O)O[C@H]2C1c2c(cc3c(c2OC)OCO3)CCN1C` (stereo partly specified), the Potency result was “inactive”.
The same measure, in the same setting: next, `O=C(Nc1ccc([N+](=O)[O-])cc1Cl)c1cc(Cl)ccc1O`: “inactive”; `N[C@H](C(=O)O)c1cc(O)cc(O)c1`: “inactive”; `C[C@@H](NC(=O)/C(C#N)=C/c1ccc(O)c(O)c1)c1ccccc1`: “inactive”.
Same read-out and setting: next, `COc1cc(=O)n2c(c1C(=O)N(C)Cc1nonc1C)CCN(Cc1ccc(F)cc1)CC2`: “inactive”; `COc1cc(OC)c(OC)cc1CN1CCC(n2cc(C(=O)N3CCCCC3)nn2)CC1`: “inactive”; `COC(=O)c1ccc(-c2cccc3c2OC(CNC(=O)c2ccc4c(c2)OCCO4)C3)nc1` (stereo unspecified): “inactive”.
The same measure, in the same setting: as for `N#C/C(=C\c1ccc(O)c(O)c1)C(=O)NCCCCc1ccccc1`, the figure is 100 µM (active).
Consider `Cc1ccc(C(=O)NCCc2nnc3n2CCN(Cc2cc(C)cc(C)c2)CC3)cc1`, for which the Potency result was “inactive”.
With `Nc1ncnc2c1nc(Br)n2C1OC2COP(=O)(O)O[C@@H]2C1O` (stereo partly specified), the Potency was 0.708 µM (active).
On to `CN1CCN(CCCN2c3ccccc3Sc3ccccc32)CC1`, for which the Potency entry is “inactive”.
With `COc1cc([C@@H]2c3cc4c(cc3C(OC3OC5COC(C)OC5C(O)C3O)C3COC(=O)[C@@H]32)OCO4)cc(OC)c1O` (stereo partly specified), the Potency result was “inactive”.
Same read-out and setting: as for `COc1cccc(CN2Cc3cccc4c3[C@H](C=CC4)CC2=O)c1`, the entry is “inactive”; as for `O=C1CCC(=O)N1CO`, “inactive”; as for `O=C(c1cccnc1)C1CCCN(Cc2ccc3c(c2)CN(C(=O)c2cccc(Cl)c2)CCO3)C1` (stereo unspecified), “inactive”.
Still for that read-out and setting: as for `COc1ccc(SC[C@H](C)CN2CC[C@H](C(C)(C)C)CCC2=O)cc1`, the entry is “inactive”; as for `O=C1c2c(O)cccc2[C@H]([C@@H]2O[C@H](CO)[C@@H](O)[C@H](O)[C@H]2O)c2cc(CO)cc(O)c21`, “inactive”; as for `O=C(O)c1cc2ccccc2c(Cc2c(O)c(C(=O)O)cc3ccccc23)c1O`, 50.1 µM (active).
Still for that read-out and setting: next, `COc1cccc(-c2oc3ccccc3c(=O)c2O)c1`: “inactive”; `COc1ccc(CN2CCC(n3cc(C(=O)N4CCCC4)nn3)CC2)c(OC)c1C`: “inactive”.
Turning to `CCCCCCCCCCC/C=C\C/C=C\CCCC(=O)O`, the activity change, negative = inhibition is -8.31% [at 15.3 µM] (inactive).
`Cc1cc2c(C(C)C)c(O)c(O)c(C=O)c2c(O)c1-c1c(C)cc2c(C(C)C)c(O)c(O)c(C=O)c2c1O`: the Potency was 50.1 µM (active) and 39.8 µM (active) and 79.4 µM (active).
Same read-out and setting: next, `CCn1nc(C)cc1C(=O)N1CCC2(CC1)c1ccccc1[C@@H](NC(=O)c1cccnc1)[C@@H]2O`: “inactive”.
Still for that read-out and setting: as for `Cc1ncc2c(c1CNC(=O)c1ccc3c(c1)OCO3)CCN(C(=O)c1scc3c1CCCC3)C2`, the entry is “inactive”; as for `O=S(=O)(O)c1cc(N=C=S)ccc1/C=C/c1ccc(N=C=S)cc1S(=O)(=O)O`, 35.5 µM (active); as for `CCCCCCCCCCCCCCCCC(C(=O)O)C(O)(CC(=O)O)C(=O)O` (stereo unspecified), 35.5 µM (active).
With `CCN1CCCC1CNC(=O)c1cnn(-c2ncc3c(n2)-c2ccc(OC)cc2CC3)c1C1CC1` (stereo unspecified), the Potency result is “inactive”.
`C(=C\c1ccncc1)/c1ccccc1`: the Potency entry is “inactive”.
Same read-out and setting: next, `COc1cc2c(cc1OC)CN(C(=O)[C@@H]1C[C@H](NCc3cn(C)c4ccccc34)CN1C1Cc3ccccc3C1)CC2`: “inactive”; `O.O.O.O.O.O.O.O=S(=O)([O-])[O-].[Co+2]`: 100 µM (active); `CC(N)C(=O)OC(C)(C)Cc1ccc(Cl)cc1` (stereo unspecified): “inactive”.
